Compound activity deposited in PubChem BioAssay by National Center for Advancing Translational Sciences (NCATS).
HCV inh: qHTS Assay for Inhibitors of Hepatitis C Virus (HCV); actives 3.4% (n = 340,000); Huh7.5.1 HCVcc-Cre infection, luciferase reporter, 44 h; AID 651820, 2012; Potency, µM (highest dose often 41.8 µM), without a hit: at the top dose activity change, negative = inhibition, hits mostly inhibitors; further: on the % scale 0 is the no-effect control and ±100 the full control effect
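Infectious HCV cell culture screen: compound-treated cells (1,000/well, pre-plated 4 h) are infected with HCVcc-Cre at roughly 0.5 moi and grown 44 h. Infection is quantified by luciferase signal after 15 min substrate incubation at room temperature.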
Pf growth 96h: Primary qHTS for delayed death inhibitors of the malarial parasite plastid, 96 hour incubation. AID 504834, 2011. Potency, µM (highest dose often 28.7 µM), for the others: top-dose activity change, negative = inhibition, hits mostly inhibitors. actives 6.9% (n = 320,000). P. falciparum luciferase reporter growth, 96 h; further: on the % scale 0 is the no-effect control and ±100 the full control effect
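Compounds incubated with erythrocytes infected by luciferase-expressing P. falciparum (2% hematocrit, 0.05% parasitemia final) for 96 hours, 37 C in 5% CO2. Growth inhibition scored as decreased luciferase luminescence.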
VACV Venus inh: qHTS for Stage-Specific Inhibitors of Vaccinia Orthopoxvirus: Venus Reporter Primary qHTS; Vaccinia virus Venus reporter expression, fluorescence; Potency, µM (highest dose often 36.5 µM), for inactives: at the highest dose activity change, negative = inhibition, most hits filed as inhibitors; actives 0.46% (n = 330,000); AID 720580, 2013; calls by dose curve; tested in A549 cells; further: on the % scale 0 is the no-effect control and ±100 the full control effect; nearly all actives have a fitted effect of over 30% in size
Pf growth 48h: Primary qHTS for delayed death inhibitors of the malarial parasite plastid, 48 hour incubation | P. falciparum luciferase growth in erythrocytes, 48 h | Potency, µM (series often up to 28.7 µM), for inactives: at the top dose activity change, negative = inhibition, hits mostly inhibitors | actives 5.9% (n = 310,000); further: on the % scale 0 is the no-effect control and ±100 the full control effect
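First compound was added to culture medium, then infected red cells at 0.1% parasitemia and 2% hematocrit (final). After incubation at 37 C under 5% CO2, luciferase detection reagent was dispensed and light output recorded.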
NS1 function inh: qHTS Assay for Inhibitors of Influenza NS1 Protein Function; Potency, µM (highest dose often 46.1 µM), without a hit: at the highest dose activity, positive = more growth; actives 0.4% (n = 270,000); AID 2326, 2010; calls by dose curve; further: actives are rising curves; nearly all actives have a fitted effect of over 50% in size
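Recovery from NS1-induced slow growth read by OD600 in budding yeast switched to galactose assay medium (pH 6.0, -URA) at 1:100 dilution. Compound 23 nl per well; the matching strain lacking NS1 serves as control.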
VACV mCherry inh: qHTS for Stage-Specific Inhibitors of Vaccinia Orthopoxvirus: mCherry Reporter Primary qHTS | Vaccinia virus mCherry reporter infection, fluorescence | actives 0.63% (n = 310,000) | Potency, µM (series often up to 36.5 µM), without a hit: at the top dose activity change, negative = inhibition, usual class: inhibitors; calls by dose curve; tested in A549 cells; further: on the % scale 0 is the no-effect control and ±100 the full control effect; nearly all actives have a fitted effect of over 35% in size
The depositor's hits bear a star; i = inactive; ? = inconclusive; / = not tested or not shown; [ ] = dose if it differs, or a comment. In the library only some 11% were active in any assay of this set; here they are far more common. Unless noted, the call rests on the fitted dose curve; in most records, active means well fitted inhibition curve with a large enough effect; inconclusive means small, poorly fitted or top-dose-only effect, or another doubt; inactive means no such curve, though single readings can be large or run the other way. Potency means the concentration at half of the fitted maximal effect.

SMILES	HCV inh	Pf growth 96h	VACV Venus inh	Pf growth 48h	NS1 function inh	VACV mCherry inh
O=C(CC(c1ccccc1)C1CCCCC1=O)c1ccccc1 (configuration not stated)	0%	/	-3%	/	/	i
Cc1ccc(-n2c(Cl)c(Cl)nc(Cl)c2=O)cc1	7.1µM*	?	?	-25%	-61%	?
O=C(CCc1ccccc1)NC(c1cccs1)c1cc(Cl)c2cccnc2c1O (configuration not stated)	1µM*	10%	?	0.41µM*	-1%	8.9µM*
NC(=O)c1cc(NC(=O)CCc2nc3ccccc3s2)cc(C(N)=O)c1	18%	?	-5%	-9%	5%	i
Cc1cccc(N=Nc2ccc(O)c3ncccc23)c1	5.6µM*	?	?	1.9µM*	-72%	14µM*
O=C(/C=C/c1ccc([N+](=O)[O-])cc1)c1ccccc(=O)c1O	7.9µM*	/	-28%	/	/	?
COC(=O)CN(c1ccccn1)S(=O)(=O)c1ccccc1	-1%	2.3µM*	0%	23%	-11%	-8%
Cc1ccccc1OCCn1cc(C(=S)N2CCCC2)c2ccccc21	11µM*	/	?	/	/	?
Cc1ccccc1NC1c2ccccc2C(=O)N1Cc1ccco1 (configuration not stated)	-11%	8.3µM*	-3%	/	20%	-15%
Cc1ccc2c(c1)C1CN(C)CCC1N2C(=O)c1cccc(S(=O)(=O)N(C)C)c1 (configuration not stated)	23%	2%	-4%	0%	4%	-13%
Cc1ccccc1NC(=O)CC(C)S(=O)(=O)c1ccc2c(c1)NC(=O)CO2 (configuration not stated)	22%	26%	-11%	-17%	21%	-9%
CCNC(=S)NCCC1=c2ccccc2=N/C1=C\c1c(O)n(C)c(=O)n(C)c1=O	-3%	-1%	/	1%	5%	/
CN(C(=O)/C=C/c1ccco1)c1ccccc1C(=O)O	-3%	29%	15%[7.34 µM]	-5%	/	14%[7.34 µM]
Cc1ccc(-c2nc3ncccn3c2Nc2ccc3c(c2)OCCO3)cc1	4%	12µM*	-2%	/	-8%	-4%
Nc1ccc(Nc2ccc([N+](=O)[O-])cc2[N+](=O)[O-])cc1	-15%	-103%	/	14%	/	/
NC(=O)CSc1nccn1Cc1ccccc1	4%	0%	-2%	?	/	i
Cc1ccc(C(=O)Nc2ccc3c(c2)OCCO3)c(C)c1	-16%	-4%	10%	203%	-4%	i
COC(=O)C1=C(C)N=C2SC(C#N)=C(N)N2C1c1cc(OC)c(OC)c(OC)c1 (configuration not stated)	8%	?	-3%	?	4%	/
COc1ccccc1S(=O)(=O)c1ccccc1[N+](=O)[O-]	24%	-29%	26%	-3%	-1%	-9%
Nc1ccc2nc(-c3ccc(-c4nc5ccc(N)cc5[nH]4)cc3)[nH]c2c1	2%	2.3µM*	-11%	12µM*	-44%	i
c1nnc(NC2=NCCCCC2)s1	7%	5.9µM*	-11%	31%	3%	0%
CCC(C)(C)NC(=O)CN(C(=O)c1csnn1)c1cccc2c1CCCC2	-9%	?	/	-10%	/	/
O=C1CSC(c2cccc([N+](=O)[O-])c2)N1C1CC2CCC1C2 (configuration not stated)	15%	-13%	-18%	-26%	1%	-3%
CCOC(=O)c1oc2ccccc2c1NC(=O)c1ccc(S(=O)(=O)N2CCCC2)cc1	22%	?	/	8%	5%	/
CCc1ccccc1NC(=O)CCC(=O)N1CCSc2ccccc21	-12%	4.1µM*	2%	-10%	7%	0%
COc1ccccc1OCCNS(=O)(=O)c1ccc2oc3ccccc3c2c1	0%	10µM*	-12%	-18%	-2%	-8%
Cc1cc(C)nc(/N=C(\N)Nc2ccc(OCCC(C)C)cc2)n1	10µM*	?	?	10µM*	-2%	?
